Columns and labels:
[1] = target: Sphingosine kinase 1 (Homo sapiens) (UniProt Q9NYA1); details: at 1 µM;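 further: mean SPHK1 inhibition value reported from the GSK PKIS kinase panel screen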
[2] = target: T1, Sphingosine kinase 2 (Homo sapiens) (UniProt Q9NRA0); details: at 0.1 µM
T1 sequence (whole entry): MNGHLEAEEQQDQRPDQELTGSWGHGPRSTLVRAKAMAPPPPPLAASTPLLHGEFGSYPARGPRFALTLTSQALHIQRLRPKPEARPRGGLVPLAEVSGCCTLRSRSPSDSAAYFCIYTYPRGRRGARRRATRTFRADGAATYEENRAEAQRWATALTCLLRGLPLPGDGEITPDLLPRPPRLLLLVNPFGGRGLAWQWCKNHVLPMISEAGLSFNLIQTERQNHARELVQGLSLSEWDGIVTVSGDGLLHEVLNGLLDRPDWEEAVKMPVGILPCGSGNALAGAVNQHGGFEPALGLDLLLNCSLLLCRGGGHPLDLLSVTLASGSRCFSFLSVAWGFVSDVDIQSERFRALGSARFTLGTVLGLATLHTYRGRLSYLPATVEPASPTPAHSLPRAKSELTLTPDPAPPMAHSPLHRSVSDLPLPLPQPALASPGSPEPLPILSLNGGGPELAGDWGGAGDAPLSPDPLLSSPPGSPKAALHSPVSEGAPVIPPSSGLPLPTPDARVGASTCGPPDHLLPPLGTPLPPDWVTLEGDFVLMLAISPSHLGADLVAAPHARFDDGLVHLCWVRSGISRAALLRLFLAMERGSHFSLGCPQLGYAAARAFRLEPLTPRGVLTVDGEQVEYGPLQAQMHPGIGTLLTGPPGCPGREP

[3] = target: T1, Sphingosine kinase 2 (Homo sapiens); details: at 1 µM
[4] = target: Casein kinase II subunit alpha (Homo sapiens) (UniProt P68400); details: at 0.1 µM
Chain of Casein kinase II subunit alpha (Homo sapiens) (P68400 whole entry, looked up): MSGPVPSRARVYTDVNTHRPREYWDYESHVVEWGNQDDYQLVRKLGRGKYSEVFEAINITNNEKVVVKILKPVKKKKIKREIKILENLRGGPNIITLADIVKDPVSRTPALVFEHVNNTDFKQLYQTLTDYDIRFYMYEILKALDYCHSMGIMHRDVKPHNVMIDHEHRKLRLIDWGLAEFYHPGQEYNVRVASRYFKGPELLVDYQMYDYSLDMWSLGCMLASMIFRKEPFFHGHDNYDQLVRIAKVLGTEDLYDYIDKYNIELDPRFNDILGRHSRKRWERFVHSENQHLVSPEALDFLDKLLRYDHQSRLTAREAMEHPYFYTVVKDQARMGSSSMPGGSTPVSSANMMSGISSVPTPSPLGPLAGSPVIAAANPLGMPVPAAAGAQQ

[5] = target: Casein kinase II subunit alpha (Homo sapiens) (UniProt P68400); details: at 1 µM
[6] = target: T2, Inhibitor of nuclear factor kappa-B kinase subunit alpha (Homo sapiens) (UniProt O15111); details: at 0.1 µM
T2 sequence (whole entry): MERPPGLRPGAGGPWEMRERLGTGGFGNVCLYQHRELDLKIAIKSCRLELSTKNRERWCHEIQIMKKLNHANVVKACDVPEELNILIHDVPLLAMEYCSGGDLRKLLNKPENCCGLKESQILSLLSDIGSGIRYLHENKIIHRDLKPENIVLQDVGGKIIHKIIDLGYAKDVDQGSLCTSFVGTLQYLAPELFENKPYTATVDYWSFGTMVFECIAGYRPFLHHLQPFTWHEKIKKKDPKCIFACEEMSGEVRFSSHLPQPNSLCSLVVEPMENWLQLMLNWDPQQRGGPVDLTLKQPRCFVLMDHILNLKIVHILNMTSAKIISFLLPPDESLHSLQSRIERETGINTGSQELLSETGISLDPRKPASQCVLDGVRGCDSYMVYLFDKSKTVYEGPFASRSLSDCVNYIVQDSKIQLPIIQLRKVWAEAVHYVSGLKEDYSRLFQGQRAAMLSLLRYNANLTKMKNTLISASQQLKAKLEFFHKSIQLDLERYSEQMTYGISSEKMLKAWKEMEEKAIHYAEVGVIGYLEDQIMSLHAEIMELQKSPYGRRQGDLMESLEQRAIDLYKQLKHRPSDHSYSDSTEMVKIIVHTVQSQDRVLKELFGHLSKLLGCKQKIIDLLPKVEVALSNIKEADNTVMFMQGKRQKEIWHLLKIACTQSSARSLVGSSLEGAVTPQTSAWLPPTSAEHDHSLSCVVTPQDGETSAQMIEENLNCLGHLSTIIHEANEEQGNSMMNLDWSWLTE

[7] = target: T2, Inhibitor of nuclear factor kappa-B kinase subunit alpha (Homo sapiens); details: at 1 µM
[8] = target: T3, Inhibitor of nuclear factor kappa-B kinase subunit beta (Homo sapiens) (UniProt O14920); details: at 0.1 µM
T3 sequence (whole entry): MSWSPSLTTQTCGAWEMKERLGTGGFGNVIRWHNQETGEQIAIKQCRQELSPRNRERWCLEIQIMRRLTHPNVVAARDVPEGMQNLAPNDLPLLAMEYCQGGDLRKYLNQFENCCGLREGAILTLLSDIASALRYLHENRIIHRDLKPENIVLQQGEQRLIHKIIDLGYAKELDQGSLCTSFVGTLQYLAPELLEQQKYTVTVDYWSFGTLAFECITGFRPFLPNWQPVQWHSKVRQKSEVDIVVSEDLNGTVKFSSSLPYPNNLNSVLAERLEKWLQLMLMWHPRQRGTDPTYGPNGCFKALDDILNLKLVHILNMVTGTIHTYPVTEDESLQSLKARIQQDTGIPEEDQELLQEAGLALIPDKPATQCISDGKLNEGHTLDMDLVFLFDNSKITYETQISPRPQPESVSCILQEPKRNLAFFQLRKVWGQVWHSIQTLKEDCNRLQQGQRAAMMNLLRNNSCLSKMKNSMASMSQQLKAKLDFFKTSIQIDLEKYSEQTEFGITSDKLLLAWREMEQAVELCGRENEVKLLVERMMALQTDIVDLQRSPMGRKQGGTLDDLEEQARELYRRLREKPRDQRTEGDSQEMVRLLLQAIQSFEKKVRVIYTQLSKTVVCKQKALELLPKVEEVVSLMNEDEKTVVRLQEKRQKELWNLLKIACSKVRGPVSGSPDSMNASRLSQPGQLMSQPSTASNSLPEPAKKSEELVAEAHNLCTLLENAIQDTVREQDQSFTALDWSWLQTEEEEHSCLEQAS

[9] = target: T3, Inhibitor of nuclear factor kappa-B kinase subunit beta (Homo sapiens); details: at 1 µM
[10] = target: T4, Inhibitor of nuclear factor kappa-B kinase subunit epsilon (Homo sapiens) (UniProt Q14164); details: at 0.1 µM
T4 sequence (whole entry): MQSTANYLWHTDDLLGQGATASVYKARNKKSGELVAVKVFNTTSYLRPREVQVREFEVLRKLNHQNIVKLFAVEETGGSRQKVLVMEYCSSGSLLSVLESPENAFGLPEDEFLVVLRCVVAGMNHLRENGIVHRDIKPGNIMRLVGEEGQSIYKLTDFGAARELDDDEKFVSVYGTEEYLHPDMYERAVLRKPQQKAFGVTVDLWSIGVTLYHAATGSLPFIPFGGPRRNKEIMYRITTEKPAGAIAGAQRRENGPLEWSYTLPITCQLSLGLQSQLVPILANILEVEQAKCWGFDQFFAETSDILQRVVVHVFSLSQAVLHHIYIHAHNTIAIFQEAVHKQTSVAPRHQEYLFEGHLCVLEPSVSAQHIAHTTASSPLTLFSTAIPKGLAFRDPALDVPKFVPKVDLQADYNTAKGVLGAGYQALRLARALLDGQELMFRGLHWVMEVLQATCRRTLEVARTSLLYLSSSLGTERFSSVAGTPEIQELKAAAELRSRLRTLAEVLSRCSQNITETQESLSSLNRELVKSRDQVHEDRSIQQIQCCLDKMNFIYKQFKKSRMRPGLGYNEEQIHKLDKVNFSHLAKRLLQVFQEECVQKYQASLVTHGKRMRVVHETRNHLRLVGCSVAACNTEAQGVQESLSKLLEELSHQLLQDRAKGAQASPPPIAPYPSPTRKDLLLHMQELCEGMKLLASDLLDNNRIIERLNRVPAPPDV

[11] = target: T4, Inhibitor of nuclear factor kappa-B kinase subunit epsilon (Homo sapiens); details: at 1 µM
[12] = target: T5, Serine/threonine-protein kinase Nek1 (Homo sapiens) (UniProt Q96PY6); details: at 0.1 µM
T5 sequence (whole entry): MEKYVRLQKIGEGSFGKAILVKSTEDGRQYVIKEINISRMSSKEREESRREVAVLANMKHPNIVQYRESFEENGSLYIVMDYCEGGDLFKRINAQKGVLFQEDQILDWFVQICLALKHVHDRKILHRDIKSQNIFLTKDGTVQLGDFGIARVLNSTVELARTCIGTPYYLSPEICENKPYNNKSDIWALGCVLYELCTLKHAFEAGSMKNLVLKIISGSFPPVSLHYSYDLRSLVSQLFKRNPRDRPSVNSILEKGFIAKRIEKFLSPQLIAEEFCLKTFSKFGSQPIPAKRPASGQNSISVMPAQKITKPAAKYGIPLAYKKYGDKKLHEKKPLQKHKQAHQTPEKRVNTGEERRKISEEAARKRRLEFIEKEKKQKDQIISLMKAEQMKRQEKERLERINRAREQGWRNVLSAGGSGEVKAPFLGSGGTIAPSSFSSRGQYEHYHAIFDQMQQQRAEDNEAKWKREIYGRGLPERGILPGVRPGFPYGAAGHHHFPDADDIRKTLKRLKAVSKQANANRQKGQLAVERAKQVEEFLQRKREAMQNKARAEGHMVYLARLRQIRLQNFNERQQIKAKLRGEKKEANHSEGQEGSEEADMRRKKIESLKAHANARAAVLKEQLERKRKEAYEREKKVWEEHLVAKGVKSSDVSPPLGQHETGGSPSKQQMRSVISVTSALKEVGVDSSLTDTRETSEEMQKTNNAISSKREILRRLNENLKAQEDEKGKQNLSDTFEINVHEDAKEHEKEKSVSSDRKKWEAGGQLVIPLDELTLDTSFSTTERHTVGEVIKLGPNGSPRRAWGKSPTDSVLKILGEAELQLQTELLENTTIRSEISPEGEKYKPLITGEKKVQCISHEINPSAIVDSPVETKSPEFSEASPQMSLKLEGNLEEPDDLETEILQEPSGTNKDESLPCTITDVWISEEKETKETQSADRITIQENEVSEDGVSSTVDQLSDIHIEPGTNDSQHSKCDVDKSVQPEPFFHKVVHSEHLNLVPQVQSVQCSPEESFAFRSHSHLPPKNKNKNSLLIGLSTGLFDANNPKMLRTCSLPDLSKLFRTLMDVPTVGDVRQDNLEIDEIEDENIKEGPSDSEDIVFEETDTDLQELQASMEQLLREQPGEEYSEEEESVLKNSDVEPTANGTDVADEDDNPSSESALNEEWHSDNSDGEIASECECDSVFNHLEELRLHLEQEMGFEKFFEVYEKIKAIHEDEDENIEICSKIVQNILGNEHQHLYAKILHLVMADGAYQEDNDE

[13] = target: T5, Serine/threonine-protein kinase Nek1 (Homo sapiens); details: at 1 µM
[14] = target: T6, Serine/threonine-protein kinase Nek2 (Homo sapiens) (UniProt P51955); details: at 0.1 µM
T6 sequence (whole entry): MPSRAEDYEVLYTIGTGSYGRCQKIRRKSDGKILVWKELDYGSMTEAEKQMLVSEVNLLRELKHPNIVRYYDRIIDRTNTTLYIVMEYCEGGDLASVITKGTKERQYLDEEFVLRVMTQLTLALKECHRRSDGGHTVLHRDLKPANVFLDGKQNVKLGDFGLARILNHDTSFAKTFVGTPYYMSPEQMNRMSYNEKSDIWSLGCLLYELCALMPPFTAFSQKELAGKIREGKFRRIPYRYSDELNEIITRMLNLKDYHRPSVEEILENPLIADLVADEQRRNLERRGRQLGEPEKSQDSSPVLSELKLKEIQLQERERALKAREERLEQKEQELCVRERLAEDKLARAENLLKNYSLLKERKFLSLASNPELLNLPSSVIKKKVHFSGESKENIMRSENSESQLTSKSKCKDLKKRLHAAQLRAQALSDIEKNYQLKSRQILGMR

[15] = target: T6, Serine/threonine-protein kinase Nek2 (Homo sapiens); details: at 1 µM
[16] = target: Serine/threonine-protein kinase Nek6 (Homo sapiens) (UniProt Q9HC98); details: at 0.1 µM
Chain of Serine/threonine-protein kinase Nek6 (Homo sapiens) (Q9HC98 whole entry): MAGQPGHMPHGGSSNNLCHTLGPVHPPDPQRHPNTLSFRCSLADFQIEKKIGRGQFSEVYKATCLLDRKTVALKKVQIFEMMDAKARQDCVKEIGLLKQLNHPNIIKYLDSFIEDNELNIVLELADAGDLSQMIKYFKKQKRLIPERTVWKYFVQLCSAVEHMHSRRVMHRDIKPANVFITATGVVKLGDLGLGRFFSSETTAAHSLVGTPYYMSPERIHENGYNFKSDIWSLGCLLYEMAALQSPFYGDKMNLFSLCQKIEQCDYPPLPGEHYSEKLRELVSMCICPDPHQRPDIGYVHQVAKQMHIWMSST

[17] = target: Serine/threonine-protein kinase Nek6 (Homo sapiens) (UniProt Q9HC98); details: at 1 µM
[18] = target: Serine/threonine-protein kinase Nek7 (Homo sapiens) (UniProt Q8TDX7); details: at 0.1 µM
Chain of Serine/threonine-protein kinase Nek7 (Homo sapiens) (Q8TDX7 whole entry, looked up): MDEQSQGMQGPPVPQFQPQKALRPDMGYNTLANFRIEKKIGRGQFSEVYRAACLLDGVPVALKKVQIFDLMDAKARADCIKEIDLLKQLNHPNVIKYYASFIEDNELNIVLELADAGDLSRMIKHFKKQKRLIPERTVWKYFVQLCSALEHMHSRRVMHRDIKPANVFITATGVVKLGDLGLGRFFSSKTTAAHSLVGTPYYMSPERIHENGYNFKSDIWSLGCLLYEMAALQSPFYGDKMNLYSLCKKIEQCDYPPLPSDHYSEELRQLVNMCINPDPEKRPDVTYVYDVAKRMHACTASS

[19] = target: Serine/threonine-protein kinase Nek7 (Homo sapiens) (UniProt Q8TDX7); details: at 1 µM
[20] = target: T7, Serine/threonine-protein kinase Nek9 (Homo sapiens) (UniProt Q8TD19); details: at 0.1 µM;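 further: reported value is the mean percent inhibition of NEK9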
T7 sequence (whole entry): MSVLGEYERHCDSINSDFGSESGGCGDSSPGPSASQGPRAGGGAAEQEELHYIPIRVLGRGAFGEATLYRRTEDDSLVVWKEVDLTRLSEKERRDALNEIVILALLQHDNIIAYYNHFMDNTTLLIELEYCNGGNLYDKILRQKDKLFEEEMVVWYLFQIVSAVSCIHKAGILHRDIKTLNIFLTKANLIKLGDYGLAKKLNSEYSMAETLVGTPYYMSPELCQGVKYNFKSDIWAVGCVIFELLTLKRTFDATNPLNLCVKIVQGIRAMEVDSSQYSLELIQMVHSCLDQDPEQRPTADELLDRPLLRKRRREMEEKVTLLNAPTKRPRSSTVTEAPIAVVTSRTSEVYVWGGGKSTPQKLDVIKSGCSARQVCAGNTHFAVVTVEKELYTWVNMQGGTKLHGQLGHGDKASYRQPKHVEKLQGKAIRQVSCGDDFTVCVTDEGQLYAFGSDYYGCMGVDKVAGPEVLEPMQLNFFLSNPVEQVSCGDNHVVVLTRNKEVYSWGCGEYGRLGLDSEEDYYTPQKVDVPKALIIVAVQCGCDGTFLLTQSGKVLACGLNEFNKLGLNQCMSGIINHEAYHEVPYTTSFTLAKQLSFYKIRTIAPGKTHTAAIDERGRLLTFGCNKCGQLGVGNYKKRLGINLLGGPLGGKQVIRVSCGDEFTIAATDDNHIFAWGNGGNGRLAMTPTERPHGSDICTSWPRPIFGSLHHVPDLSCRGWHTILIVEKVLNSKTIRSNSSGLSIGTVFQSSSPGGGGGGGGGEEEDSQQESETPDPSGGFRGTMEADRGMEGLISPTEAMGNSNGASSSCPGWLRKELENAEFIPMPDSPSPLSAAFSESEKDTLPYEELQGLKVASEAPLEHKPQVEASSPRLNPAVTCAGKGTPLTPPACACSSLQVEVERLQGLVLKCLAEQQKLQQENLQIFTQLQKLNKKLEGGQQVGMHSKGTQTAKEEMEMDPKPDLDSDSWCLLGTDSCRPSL

Chain of Sphingosine kinase 1 (Homo sapiens) (Q9NYA1 whole entry): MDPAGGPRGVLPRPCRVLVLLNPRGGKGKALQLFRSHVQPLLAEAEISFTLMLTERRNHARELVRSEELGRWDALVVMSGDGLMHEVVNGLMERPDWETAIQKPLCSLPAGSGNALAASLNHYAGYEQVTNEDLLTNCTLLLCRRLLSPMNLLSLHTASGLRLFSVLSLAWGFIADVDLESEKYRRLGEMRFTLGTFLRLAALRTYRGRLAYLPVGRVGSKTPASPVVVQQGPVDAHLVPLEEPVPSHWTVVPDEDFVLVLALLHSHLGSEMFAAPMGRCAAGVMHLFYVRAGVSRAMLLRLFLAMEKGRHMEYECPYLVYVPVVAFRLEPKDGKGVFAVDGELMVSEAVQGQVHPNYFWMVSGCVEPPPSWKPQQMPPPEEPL

COC(=O)Nc1nc2ccc(Sc3ccc(NC(=O)Nc4cc(C(F)(F)F)ccc4F)cc3)cc2[nH]1
inhibition [1]: 4.23%
inhibition [2]: -0.54%
inhibition [3]: -0.1%
inhibition [4]: 2.02%
inhibition [5]: 6.92%
inhibition [6]: 2.75%
inhibition [7]: -2%
inhibition [8]: -0.76%
inhibition [9]: -1.08%
inhibition [10]: -0.58%
inhibition [11]: -1.36%
inhibition [12]: -0.58%
inhibition [13]: 1.18%
inhibition [14]: 0.6%
inhibition [15]: -0.82%
inhibition [16]: 0.73%
inhibition [17]: -0.98%
inhibition [18]: -0.35%
inhibition [19]: -3.05%
inhibition [20]: -1.77%
